Reference: ChEMBL document CHEMBL3988442, “University of Dundee, Small-Polar-MMV Screening Library” (2021)

These molecules were tested against T1, Tyrosyl-tRNA synthetase, putative (Trypanosoma cruzi (strain CL Brener)) (UniProt Q4DSP6) (assay: Trypanosoma cruzi tyrosyl tRNA synthetase (TcYRS) SOP). Details: 30 µM.
T1 sequence (whole entry): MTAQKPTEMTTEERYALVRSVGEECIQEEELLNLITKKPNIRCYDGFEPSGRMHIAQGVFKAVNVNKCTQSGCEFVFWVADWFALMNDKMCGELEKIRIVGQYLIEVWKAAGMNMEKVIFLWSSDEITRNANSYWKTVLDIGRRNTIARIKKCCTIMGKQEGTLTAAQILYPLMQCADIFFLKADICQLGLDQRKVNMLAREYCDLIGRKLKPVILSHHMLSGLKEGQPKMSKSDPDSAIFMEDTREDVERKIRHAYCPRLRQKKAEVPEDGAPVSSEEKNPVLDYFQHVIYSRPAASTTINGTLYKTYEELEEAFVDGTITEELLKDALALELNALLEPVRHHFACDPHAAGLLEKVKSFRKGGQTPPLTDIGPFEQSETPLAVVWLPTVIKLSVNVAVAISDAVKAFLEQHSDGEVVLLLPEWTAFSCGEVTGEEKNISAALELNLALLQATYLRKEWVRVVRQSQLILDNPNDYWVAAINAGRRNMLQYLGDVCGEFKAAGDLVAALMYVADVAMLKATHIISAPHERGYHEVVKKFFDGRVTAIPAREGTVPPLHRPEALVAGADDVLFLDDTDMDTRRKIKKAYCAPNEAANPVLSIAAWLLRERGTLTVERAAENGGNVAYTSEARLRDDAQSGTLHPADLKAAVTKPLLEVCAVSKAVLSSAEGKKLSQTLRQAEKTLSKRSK
Format: functional
Design: scale not given: direction of the effect not stated beside the values
CCCS(=O)(=O)c1ncc(CN2CCC(CO)CC2)n1CC1CCCO1 (stereo not given) gave a Percent Effect of -7.69%.
Work on CS(=O)(=O)NC1CCN(C(=O)NCCc2ccccc2F)CC1 yielded a Percent Effect of 25.6%.
Cn1ccc(CN2CCC(CCc3ccc(O)cc3)CC2)cc1=O gave a Percent Effect of -17.7%.
Molecule Cc1cc(N2CCN(CCO)CC2)nc(-c2ccncc2)n1 has a Percent Effect of 7.79%.
Molecule COc1c(CNC2CCN(C(C)(C)C)CC2)c(C(C)C)nn1C has a Percent Effect of 16.1%.
With O=C1[C@@H]2CCN(Cc3ccncc3)C[C@@H]2OCCN1c1ccccc1 the Percent Effect was 14.1%.
For CC(C)c1cc(NC(=O)c2ccc(NC3CC3)nc2)[nH]n1, the Percent Effect was 24.4%.
Work on CN(C)C(=O)N1C[C@@H]2CC[C@H](C1)N(Cc1ccc3nsnc3c1)C2 yielded a Percent Effect of 2.56%.
In the case of Cc1csc(N2CCCN(Cc3noc(C)n3)CC2)n1, the Percent Effect was 7.59%.
In the case of CC(C)c1nccn1C1CCCN(C(=O)c2ccc3c(c2)OCO3)C1 (stereo not given), the Percent Effect was -2.35%.
In the case of Cc1nc(C)n(C2CCCN(C(=O)c3cc(C(N)=O)cs3)C2)n1 (stereo not given), the Percent Effect was 12.7%.
For CCN1CC(C(=O)NCc2ccccc2-n2cccn2)CC1=O (stereo not given), the Percent Effect was 23.5%.
Cc1cnn(C2CN(CC(O)c3ccc(F)cc3)C2)c1 (stereo not given) gave a Percent Effect of 13.6%.
CC(C)CN1CCN(Cc2nc3ccccc3[nH]2)[C@H]2CS(=O)(=O)C[C@H]21 gave a Percent Effect of 23.5%.
In the case of OCCC1CN(C2CCC2)CCN1C1CCCC1 (stereo not given), the Percent Effect was 7.69%.
In the case of Cc1cc(C)c2nc(CN3CC[C@@H](O)C3)cc(O)c2c1, the Percent Effect was 19.5%.
c1ccc(CN2CCN(Cc3cscn3)CC2)cc1 showed a Percent Effect of 18.8%.
O=C(CSc1nncs1)N1CCN(Cc2ccc(Cl)s2)CC1 gave a Percent Effect of 12.5%.
In the case of CC1CN(C(=O)CN(Cc2ccco2)C2CC2)CCO1 (stereo not given), the Percent Effect was 2.35%.
With C=Cc1ccc(C(=O)N2CCCC(Nc3ccc(OC)cc3)C2)cc1 (stereo not given) the Percent Effect was 19.5%.
